# Assay outcomes from PubChem.
# Sampled rows, rich in hits. Any-hit rate of the full collection: about 11%.
# WT yeast gro inh: growth inhibition of WT yeast, mitochondrial fusion screen. inhibition, % at 10 µM. mitochondrial fusion phenotypic screen, WT strain. 190,000 compounds, 2.1% hits; in the data active = inhibition above about 58%; tested in S. cerevisiae
# Autophagy HCS: modulators of autophagy | MEF GFP-LC3 puncta imaging; test concentration mostly 10 µM | calls only at 10 µM (by protocol) | 190,000 compounds, 0.98% hits;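 active = percentage of spot-positive cells more than 3 SD above its plate mean, without a fluorescence outlier flag or 80% toxicity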;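 note: spot-positive cell cutoff set from DMSO-treated cells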
# Ins promoter up: MIN6 insulin promoter up-regulation; MIN6 insulin promoter-GFP reporter, high-content imaging; stronger effect = higher value; 190,000 compounds, 0.3% hits; z-score at 5 µM;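 active = z-score above 3 at 5 µM with at least 500 cells counted in the well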
# Insulin prom inh: TRM-6 insulin promoter activity inhibition; TRM-6 cells (human fetal islet line), insulin promoter-eGFP reporter, imaging; reporter expression induced with tamoxifen; inhibition, % at 2 µM; 130,000 compounds, 0.9% hits; AID 1273;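 active = inhibition above the mean plus 3 SD, with well images judged a real hit on visual review, cut at about 60% in these data, passing the limit was not always enough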
# L major viab: reduces viability of Leishmania major promastigotes. inhibition, % at 10 µM. 200,000 compounds, 9% hits. AID 1063. resazurin fluorescence viability; in the data active = inhibition above about 50%;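 note: promastigotes grown with compound for 44 hours at 28 °C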
# Numbers without * were called inactive; i = inactive; ? = inconclusive; / = not tested or not shown; + = active, no number.
SMILES,WT yeast gro inh,Autophagy HCS,Ins promoter up,Insulin prom inh,L major viab
N#C/C(=C\C1CC=CCC1)c1nc2ccccc2[nH]1 (stereo unspecified),-17,i,?,/,95*
O=C(O)COc1ccccc1/C=N/NC(=O)c1cc2ccccc2cc1O,/,/,-0.25,/,/
Cc1ccc(C2C(=O)N(C3CCC(C)CC3)CC(=O)N2C2CCCC2)cc1 (stereo unspecified),21,i,/,68*,27
CCc1ccc(-c2cc(C(F)(F)F)n3nc(C(=O)Nc4c(C)nn(Cc5ccccc5C)c4C)cc3n2)s1,11,+,0.03,-11,16
Cc1cccc(/C(N)=N/OC(=O)CCc2ccccc2)c1,2,i,0.12,-13,-1
COc1cccc(CC2(CO)CCN(Cc3cn(C)nc3C)CC2)c1,-6,i,/,44,75*
C=C(C)[C@@H]1CC=C(CN2CCC(N3CCC(C(=O)N4CCCC4)CC3)CC2)CC1,19,i,-0.11,/,79*
COc1ccc(/C=C/C(=O)Nc2ccc(OC)nc2)cc1,11,i,0.77,43,-3
C=CCn1c(SCC(=O)Nc2cc(C)on2)nc2sc3c(c2c1=O)CCCC3,-3,i,/,16,1
CC1CCCCN1C(=O)CN1CCC(c2nc3ccc(Cl)cc3[nH]2)CC1 (stereo unspecified),-3,i,/,35,3
O=C(CSc1nc(O)cc(=O)n1-c1ccccc1)Nc1nc2ccccc2s1,/,/,-0.45,/,/
Cc1ccc(/C=N/n2cnc3sc(-c4ccccc4)cc3c2=O)o1,86*,i,0.19,14,1
O=Cc1cc2ccccc2nc1SCc1ccc(Cl)cc1,19,i,-0.09,50,97*
CC1(C(=O)NCc2ccccc2)Oc2ccccc2NC1=O (stereo unspecified),-5,i,/,-72,0
O=C(c1ccc(F)cc1)N1CCN(c2ccc([N+](=O)[O-])c(N3CCCCC3)c2)CC1,26,i,-0.51,45,1
O=c1oc2ccccc2cc1-c1ccc(O)cc1O,-18,i,-0.03,7,-12
CCN(CC)S(=O)(=O)c1ccc(F)c(C(=O)NCCC(C)C)c1,10,i,0.17,-438,2
CCNc1ccc(Br)cc(C(=O)/C=C/c2ccc(Cl)cc2)c1=O,8,i,1.1,-181,84*
COc1cccc(/C(C#N)=C/c2c(-c3ccc(Cl)cc3)nc3c(C)cccn23)c1,11,i,-0.28,-30,67*
CCOC(=O)c1cc2occc2n1Cc1ccc(F)cc1,3,i,-0.28,/,-8
CCOCCCNCc1cc(Br)ccc1OCc1ccccc1,1,i,-0.59,-30,83*
Cc1ccc(NC(=O)N2CCCC2)cc1Cl,33,i,1.4,10,95*
COc1cc2oc3ccccc3c2cc1N(CC(=O)N(C)C)S(=O)(=O)c1ccc(C)cc1,-38,i,0.56,-33,66*
Cc1cc(NC(=O)CN2CC(C)OC(C)C2)n(-c2nc3ccccc3s2)n1 (stereo unspecified),-18,i,/,-31,13
COc1ccc2nc(Nc3nc4cc5c(cc4s3)OCO5)sc2c1,17,i,0.48,-12,55*
SMILES,WT yeast gro inh,Autophagy HCS,Ins promoter up,Insulin prom inh,L major viab
CC(=O)Nc1ccc(S(=O)(=O)Nc2nc3ccccc3nc2Nc2ccc(O)cc2)cc1,/,/,0.1,/,/
CC/C(=C(\c1ccc(O)cc1)c1ccc(OCCN(C)C)cc1)c1ccccc1,56,/,-0.9,/,/
COc1ccc(C2C(C(=O)c3ccccc3)N3c4ccccc4C=CC3C2[N+](=O)[O-])cc1 (stereo unspecified),12,i,-1.9,-33,44
COc1ccc(-c2nnc3n2-c2ccccc2SC3)cc1OC,-26,i,0.48,/,-1
CC/C(=N\NC(=S)Nc1cc(C)ccc1C)c1ccc(OC(F)F)cc1,66*,i,-0.72,19,74*
Cc1cc(C)n(-c2cccc(CN3CCC(CO)(Cc4ccccc4)CC3)c2)n1,16,i,-0.73,/,9
CCOC(=O)c1nnn(CC(=O)NC(=O)Nc2ccc(F)cc2)c1C(=O)OCC,4,i,-0.62,/,-5
N#CC1=C(N)C(C#N)(C#N)[C@H](c2ccoc2)[C@H]2CN(Cc3ccccc3)CC=C12,6,+,/,-212,56*
CC1=NN(c2ccccc2)C(=O)C1(C)[N+](=O)[O-] (stereo unspecified),-17,i,-0.9,-15,-6
O=C(C1CCN(Cc2ccccc2)CC1)N1CCCC1,10,i,0.18,/,-4
O=C(NCCCN1CCOCC1)c1ccc(CSc2ccc(Cl)cc2)cc1,52,i,-0.86,-58,97*
Oc1ccc(N2CCN(c3ncnc4sc(-c5ccccc5)cc34)CC2)cc1,43,i,-0.9,-64,62*
Cn1c(=O)c(=O)n(C)c2cc(S(=O)(=O)Nc3ccc4c(c3)OCCO4)ccc21,0,i,-0.12,-26,64*
O=C(CCc1nnc(CCCCc2ccccc2)o1)NCCN1CCCCC1=O,10,i,/,/,-6
O=C(O)c1cccc(COCC(F)(F)C(F)F)c1,-6,+,-0.36,65,-11
COc1ccc(OCc2nc(-c3ccc(F)c(F)c3)cs2)cc1,/,/,-0.37,/,/
CC(NC(=O)/C=C/c1cnc2ccccc2n1)C12CC3CC(CC(C3)C1)C2 (stereo unspecified),53,i,-0.78,42,26
Nc1ccccc1-c1nnn(CC(=O)N2CCCc3ccccc32)n1,13,+,/,-13,-5
Cn1cc([C@@H]2C[C@H]3CN(Cc4cccc(Cl)c4)C(=O)[C@]34CCCN24)c2ccccc21,11,i,-0.19,/,30
CCc1ccc2c(c1)/C(=C/C(=O)c1cccs1)C(=O)N2,81,i,-0.52,-3,101*
C=CCC(C(=O)OC)(C(=O)OC)c1ccc([N+](=O)[O-])cn1,66*,i,-0.14,3,-1
CC(C)[C@H](NC(=O)c1ccccc1)C(=O)OCC(=O)N1CC2(C)CC1CC(C)(C)C2 (stereo partly specified),-12,i,-0.1,-7,53*
CN(C)S(=O)(=O)c1ccc(N2CCCC2)c(C(=O)Nc2nc(-c3cc(F)ccc3F)cs2)c1,15,i,0.41,45,84*
COc1ccc(OC)c(/C=N/NC(=O)c2ccc3nc[nH]c3c2)c1,/,/,-0.55,/,/
CCOc1ccc2nc(SCC(=O)Nc3ccc(S(=O)(=O)N4CCCC4)cc3)c(C)cc2c1,/,/,-0.19,/,/
O=C(COc1ccccc1O)NNc1ccccc1,30,i,-1.2,-63,74*
CCOc1cc(/C=N/n2cnnc2)ccc1OS(=O)(=O)c1ccccc1,-1,i,-0.7,/,69*
